# Assay outcomes from PubChem.
# aDG glyco act: increases alpha dystroglycan glycosylation. 0.22% of 360,000 active. AID 624168. Pro5-aDG cells, alpha-DG glycosylation AlphaScreen (IIH6); 0% Pro5, 100% B10-LARGE cell signal. activation, % at 10 µM;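 active = activation of at least 8% versus controls, or a plate z-score of at least 8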;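 note: Pro5 are CHO cells carrying HIG-tagged alpha-DG that lacks glycosylation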
# LGR2 inh: Drosophila LGR2 receptor signaling inhibition; inhibition, % at 9.99 µM; HEK293 LGR2, CRE-luciferase, bursicon-stimulated, 4 h; 0.35% of 380,000 active;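 active = drop in luminescence signal, shown as inhibition above about 50% in the replicate tests, limit read from the data, passing the limit was not always enough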;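 note: agonist challenge used bursicon conditioned medium at about half maximal strength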
# HSP90 inh: blocks HSP90-mediated luciferase refolding in reticulocyte lysate. Rabbit reticulocyte lysate, luciferase refolding luminescence, 3 h. AID 1789. 0.91% of 290,000 active. inhibition, % at 5.6 µM;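 active = inhibition above the screen-wide mean plus 3 SD, computed separately per campaign, cut at about 16% in these data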;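 note: 0% = DMSO wells and 100% = 60 µM geldanamycin wells; inhibitors lower the luminescence because luciferase stays unfolded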
# LMP1 NFkB inh: inhibitors of Epstein-Barr LMP1-induced NF-kappaB reporter; LMP1-induced NF-kappaB luciferase reporter cells, luminescence; inhibition, % at 12.5 µM; 0.69% of 350,000 active; in the data active = inhibition above about 41%;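 note: 0% = neutral control wells and 100% = reference inhibitor control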
# TWEAK-Fn14 inh: TWEAK-Fn14 signaling inhibition. 2% of 360,000 active. TWEAK-stimulated Fn14 reporter cells, luciferase luminescence, 8 h. AID 1159606. inhibition, % at 10 µM; in the data active = inhibition above about 50%
# TROY signal inh: TROY signaling inhibition; Q293 LMP1-TROYcd NF-kB luciferase reporter, 4 h; inhibition, % at 10 µM; 0.98% of 360,000 active; AID 1347056;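 active = compounds whose plate-normalised and pattern-corrected inhibition of the luciferase reporter signal at the single screening dose is 50% or more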
# Active calls of the source: *; x = no result given. The list is not random: actives were taken first. Their share in the collection is about 2.6%.
SMILES,aDG glyco act,LGR2 inh,HSP90 inh,LMP1 NFkB inh,TWEAK-Fn14 inh,TROY signal inh
COc1ccc(-n2c(/C=C3\C(=O)N(C)c4ccccc43)nc3ccccc3c2=O)cc1,-0.2,29.2,2.4,16.1,44.3,28.9
CO[C@@H]1CN(C)C(=O)c2ccc(NC(C)=O)cc2OC[C@@H](C)N(Cc2cc(-c3ccccc3)on2)C[C@H]1C,x,-3.1,x,x,x,x
CCN(CC)c1ccc(NC2=C(Cl)C(=O)c3ccccc3C2=O)cc1,-1.3,x,-1.4,80.1*,57.5*,-5.7
COc1cccc2cc(C(=O)NCc3ccco3)c(=Nc3ccc(C(=O)O)cc3)oc12,0.1,-3.5,-3.7,0.1,70.7*,42.2
CC(=NNc1nc2ccccc2o1)c1ncccn1,-0.7,4.0,x,58.3*,103.1*,14.9
Nc1c(S(=O)(=O)c2ccccc2)c2nc3ccccc3nc2n1Cc1ccco1,18.9*,16.3,2.0,-12.9,18.7,8.0
O=S(=O)(N[C@H]1CC[C@H](CCNS(=O)(=O)c2ccccc2Cl)O[C@@H]1CO)c1ccccc1,x,16.9,x,x,x,x
COc1ccccc1C/C(N)=N/OC(=O)c1cccc([N+](=O)[O-])c1C,-0.2,-8.9,-5.2,0.9,89.7*,-14.2
O=C(O)C[C@@H]1CC[C@H](NC(=O)Nc2ccccc2)[C@@H](CO)O1,x,-12.4,x,x,x,x
Cc1noc(C)c1NC(=O)N(C)C[C@@H]1Oc2ccc(NC(=O)Cc3cn(C)c4ccccc34)cc2C(=O)N([C@H](C)CO)C[C@@H]1C,x,-12.5,x,x,x,x
Nn1cc(-c2ccccc2)nc1SCC(=O)NCCc1ccccc1,-0.2,10.6,-2.6,-1.7,-5.0,-17.0
Cc1cccc(C(=O)OC2CCOC2=O)c1O (configuration not stated),-0.2,-16.4,3.5,-0.5,89.0*,-24.8
CN(CC1CCCO1)S(=O)(=O)c1ccc(C(=O)Nc2nc3cc4c(cc3s2)OCO4)cc1 (configuration not stated),0.0,18.6,-0.8,15.9,52.6*,29.9
CN(CC(=O)Nc1ccc(N2CCOCC2)cc1)Cc1c(O)ccc2ccccc12,0.2,38.7,-5.6,-1.5,34.2,50.1*
COc1ccc2c(c1)CCc1cc(C(=O)N3CCN(c4ccc(N5CCOCC5)nn4)CC3)sc1-2,1.1,x,-4.4,14.0,44.9,56.1*
Nc1cc2c(cc1[N+](=O)[O-])-c1ccccc1C2=NO,0.5,-0.4,x,8.7,72.5*,43.0
Cc1noc(C)c1S(=O)(=O)Nc1ccc2c(c1)CC(=O)N([C@@H](C)CO)C[C@@H](C)[C@@H](CN(C)C(=O)NC1CCCCC1)O2,x,-0.7,x,x,x,x
O=C(Cc1ccccn1)NCC[C@H]1CC[C@@H](NC(=O)c2ccccc2F)[C@H](CO)O1,x,6.3,x,x,x,x
Cn1c(SCC(=O)Nc2ccc(NC(=O)c3ccccc3F)cc2)nnc1-c1ccncc1,0.1,x,6.1,-1.0,-8.8,-17.6
O=C1C(=O)c2ccc(-c3ccccc3)cc2-c2ccccc21,-0.8,x,-1.8,91.1*,106.5*,83.0*
O=C1C=CC(=O)C(CNc2ccc(C(=O)OCc3ccccc3)cc2)=C1,-0.3,8.9,x,-11.7,106.8*,40.5
COCc1ccc(O)c2ncccc12,-0.1,x,9.3,1.9,78.6*,x
CNC[C@H]1Oc2ccc(NC(=O)NC(C)C)cc2CC(=O)N([C@H](C)CO)C[C@@H]1C,x,-11.9,x,x,x,x
CCc1ccc(NC(=O)c2ccc(F)c(S(=O)(=O)NCC3COc4ccccc4O3)c2)cc1 (configuration not stated),3.7,8.4,-0.1,13.1,61.5*,43.5
CCCCNC(=O)c1cc(-c2ccc3c(c2)OCO3)on1,-0.1,5.5,4.1,-40.1,9.9,-48.0
SMILES,aDG glyco act,LGR2 inh,HSP90 inh,LMP1 NFkB inh,TWEAK-Fn14 inh,TROY signal inh
CNC[C@@H]1OCCCC[C@H](C)Oc2ccc(NS(=O)(=O)c3ccc(F)cc3)cc2C(=O)N([C@H](C)CO)C[C@@H]1C,x,-12.4,x,x,x,x
O=C(Nc1cccc(-c2csc(Nc3ccccc3)n2)c1)c1cc([N+](=O)[O-])cc(C(F)(F)F)c1,-0.2,-24.9,-5.7,-17.7,9.6,10.3
CO[C@@H]1CN(C)C(=O)c2cc(NC(=O)CC(F)(F)F)ccc2OC[C@H](C)N(S(=O)(=O)c2cn(C)cn2)C[C@@H]1C,x,-1.8,x,x,x,x
COC(=O)c1cc(=O)nc(NN=Cc2ccccc2)s1,x,-10.7,x,x,x,x
CC(C)CCN1C(=O)c2ccc(C(=O)Nc3ccc(Br)cc3C(=O)O)cc2C1=O,-0.1,-2.9,-1.9,3.1,-3.4,57.6*
COc1ccc(NC(=O)/C(C#N)=C/c2cc(C)n(-c3ccc(N4CCOCC4)c([N+](=O)[O-])c3)c2C)cc1,1.4,-8.9,-3.1,44.5*,78.9*,37.6
